GPT2 inhibitor = GPT2 alanine aminotransferase inhibition; Potency, µM (titrated, usually from 57.7 µM), actives largely listed as inhibitors; actives 0.25% (n = 100,000); Recombinant GPT2, coupled pyruvate oxidase/HRP Amplex Red fluorescence; Q8TD30; also: nearly all actives have a fitted effect of over 60% in size
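Inhibition is scored from Amplex Red fluorescence generated when pyruvate oxidase and HRP act on pyruvate released by GPT2. Reactions contain 10ng/uL enzyme, 250uM a-KG and 2mM L-alanine and run 30 min at room temperature.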
FLuc inh = inhibitors of firefly (Photinus pyralis) luciferase; purified P. pyralis luciferase, luminescence, biochemical; Potency, µM (highest dose often 115 µM), usual class: inhibitors; actives 2.5% (n = 76,000); AID 1347043; also: nearly all actives have a fitted effect of over 65% in size
Target sequence (P08659 whole entry, looked up): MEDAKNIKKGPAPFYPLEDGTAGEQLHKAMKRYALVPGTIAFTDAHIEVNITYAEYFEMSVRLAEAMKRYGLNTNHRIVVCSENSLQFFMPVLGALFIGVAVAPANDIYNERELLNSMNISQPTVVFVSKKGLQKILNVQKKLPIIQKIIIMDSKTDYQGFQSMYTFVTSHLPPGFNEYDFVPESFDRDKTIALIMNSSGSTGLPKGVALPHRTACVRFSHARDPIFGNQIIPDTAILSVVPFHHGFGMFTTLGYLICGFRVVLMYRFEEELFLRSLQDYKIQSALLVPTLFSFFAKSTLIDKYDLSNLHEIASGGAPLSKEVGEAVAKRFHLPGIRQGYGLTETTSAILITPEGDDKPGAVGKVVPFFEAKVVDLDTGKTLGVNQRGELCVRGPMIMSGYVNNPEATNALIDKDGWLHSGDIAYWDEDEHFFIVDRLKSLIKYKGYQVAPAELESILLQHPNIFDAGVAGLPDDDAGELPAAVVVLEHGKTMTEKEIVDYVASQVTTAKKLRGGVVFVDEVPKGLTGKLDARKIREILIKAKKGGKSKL
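FLuc 10nM, D-luciferin 10uM, ATP 10uM, Mg acetate 10mM, Tris acetate pH 7.5, Tween/BSA; cpd qHTS; enzyme added last; CCD luminescence.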
NIH3T3 tox = kills NIH 3T3 cells. NIH 3T3 viability, CellTiter-Glo ATP luminescence, 48-72 h. Potency, µM (series often up to 96.7 µM), usual class: inhibitors. actives 4.3% (n = 94,000). AID 1345082; also: nearly all actives have a fitted effect of over 55% in size
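Cytotoxicity is measured as loss of cellular ATP: NIH 3T3 cells (400/well) are exposed to compound for 48 or 72 hr at 37 °C, then CellTiter-Glo luminescence is imaged after 10 min at room temperature.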
NPR1 antag = blocks ANP-stimulated signaling of human Npr1 receptor; Potency, µM (series often up to 46.3 µM), hits mostly inhibitors; HEK293 hNpr1 GloSensor cGMP, ANP-stimulated luminescence; AID 1347048; P16066; actives 1.6% (n = 76,000); calls by dose curve; also: nearly all actives have a fitted effect of over 60% in size
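HEK293 cells stably expressing human Npr1 and cGMP GloSensor pGS-40F, loaded 2 h with 2% GloSensor reagent, given compound 30 min at room temperature. Luminescence read before and 20 min after 0.1 nM hNppA.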
HEK cytotox = cytotoxic compounds in HEK 293 cells. Potency, µM (doses to about 115 µM), usual class: inhibitors. AID 1345083. HEK 293 viability, ATP luminescence (CellTiter-Glo), 48-72 h. actives 6.6% (n = 94,000); also: nearly all actives have a fitted effect of over 60% in size
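HEK 293 seeded at 250 cells/well receive compound via pintool. After 48 or 72 hr at 37 degree Celsius, 5% CO2 and 95% humidity, CellTiter-Glo is dispensed and luminescence read following 10 min at room temperature.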
Hits are given with their value; . = inactive; ? = inconclusive; / = no result given; ! = repeats disagree; [ ] = another dose, or the depositor's remark. An excerpt weighted towards active compounds, which were near 10% of everything screened. Unless noted, calls follow the shape of the dose curve; as a rule, active = well fitted curve in the direction sought with a large enough effect; inconclusive = small, poorly fitted or top-dose-only effect, or another doubt; inactive = no such curve, though single readings can be large; an effect the other way counts as inactive or inconclusive.

SMILES	GPT2 inhibitor	FLuc inh	NIH3T3 tox	NPR1 antag	HEK cytotox
COc1ccc(CN2CCCCCNC(=O)CC2c2ccccc2)cc1Cn1ccnc1 (stereo not given)	.	.	39.8µM	.	35.5µM
NCc1ccc(-c2cc(C(F)(F)F)ccc2Cl)cc1	.	/	25µM	/	28µM
O=C1COCC2(CN(c3ccccc3)C2)CN1c1ccc(OC(F)(F)F)cc1	.	.	89µM	.	89µM
COc1ncccc1-c1cnc2[nH]cc(CC(=O)Nc3ccncc3)c2c1	.	.	32µM	?	63µM
Cc1ccc(NC(=O)Cn2c(-c3ccc(F)cc3)nc(C)c(CCO)c2=O)c(Cl)c1	.	.	.	.	?
COCC(=O)NC[C@@H]1C=C(C)[C@H](Cc2nc3ccc(C)cc3[nH]2)C[C@H]1C(C)C	?	.	50µM	.	?
Cc1noc(C)c1-c1cc2c(cc(-c3ccccc3)n2C)c(Nc2ccncn2)n1	.	.	?	.	31.6µM
OCC1CN(Cc2cc(F)cc(Br)c2)CC12CCNCC2 (stereo not given)	.	.	?	.	31.6µM
O=C1NC(=NC2CCCC2)C2(CCCN(Cc3ccccc3)C2)N1c1cccnc1 (stereo not given)	.	/	25µM	/	.
CN(CC[C@H]1CN(C(=O)c2ccnc(Cl)c2)CC[C@H]1CC(=O)O)c1ccccc1	.	.	28.2µM	.	.
COc1ccc(C(=O)N[C@@H]2CCC[C@@H]2C(=O)NCCCc2ccccc2)cc1	.	.	.	.	.
CN1CC2(CCN(Cc3ccc(-c4ccc(Cl)cc4)o3)C2)OC1=O (stereo not given)	.	.	?	.	?
Cc1ccc(CC(=O)N2CCCN(c3cc(-c4ccccc4)[nH]n3)CC2)cc1	?	.	?	.	50.1µM
COc1ccc(C(=O)N2CCc3nc(-c4ccc(Cl)cc4)nc(-c4ccccc4)c3C2)cc1	.	.	?	.	40µM
COc1cccc(OCC2CN(Cc3cccc(C(F)(F)F)c3)C(=O)c3c(ccnc3-c3ccc(OCC(=O)O)cc3)O2)c1OC (stereo not given)	.	44.7µM	?	.	.
Cn1cc(-c2cccc(OC(F)(F)F)c2)c2nc(CN3CCNC(=O)C3)cn2c1=O	.	.	100µM	.	.
CC(C)C[C@@H]1N[C@H](C(=O)NCCN2CCCC2)Cc2c[nH]c3cccc1c23	.	.	?	.	?
O=C1CCN(C[C@@H](O)COCc2ccccc2)c2ccc(F)cc2CN1Cc1ccccc1	/	/	?	/	45µM
CCOC(=O)[C@@H]1[C@@H](OC(N)=O)C(=O)N(Cc2ccccc2)C12CCN(C(=O)CC(C)C)CC2	/	/	.	/	?
COc1cc(NC(=O)c2cc3c(N4CCSCC4)nc(C)cn3n2)cc(OC)c1OC	.	.	?	.	35µM
CCc1ccc(S(=O)(=O)N2CCC(n3cnnc3-c3ccccc3)CC2)cc1	.	/	?	/	?
COc1cccc(-c2ccc(CN3CCCC(NC(=O)c4ccccc4)C3)cc2)c1 (stereo not given)	.	/	39.8µM	/	22.4µM
O=C1Nc2ccccc2CC12CCCN(Cc1ccc(F)cc1)C2 (stereo not given)	.	/	.	/	?
COc1ccc(-c2cc(-c3ccc(N4CCOCC4)nc3)cn3cncc23)cn1	.	?	?	.	?
c1ccc2sc(SSc3nc4ccccc4s3)nc2c1	.	/	/	/	/
SMILES	GPT2 inhibitor	FLuc inh	NIH3T3 tox	NPR1 antag	HEK cytotox
O=C(c1ccccc1)N1CCCC(c2nc(C3CCOCC3)no2)C1 (stereo not given)	.	.	.	.	.
Cc1ccccc1CNC(=O)c1ccc(CN2C(=O)NC3(CCOCC3)C2=O)cc1	.	.	.	.	.
COc1ccc(CNC(=O)C2CCN(C(=O)c3ncn4c3COC(c3ccccc3)C4)CC2)cc1 (stereo not given)	.	16µM	.	.	.
COc1ccc(F)cc1-c1cccc(C(=O)NCCNC(=O)c2ccc(Cl)cc2)c1	.	/	?	/	45µM
Cc1ccc(-n2c(C3CCN(C(=O)c4nn(C)c5ccccc45)CC3)n[nH]c2=O)cc1	.	.	8.9µM	.	.
CN1Cc2ccc(Nc3ccccc3)nc2C(C)(C(=O)NCCc2ccccn2)C1 (stereo not given)	?	.	?	.	?
O=C(OCc1ccccc1)N1CCOCC12CCN(Cc1ccc(F)cc1)CC2	.	.	?	.	71µM
Cc1ccccc1NC(=O)c1cnc2c(c1)N(C(=O)CCc1ccccc1)CCC2	.	.	.	?	100µM
COc1ccc(F)cc1-c1ccc(CN2CCCCC2C(=O)NCc2ccccc2)cc1 (stereo not given)	/	/	?	/	32µM
COc1cccc(CNC(=O)C2CCN(C(=O)c3cc4c(=O)[nH]c(C)cn4n3)CC2)c1	.	.	.	.	.
O=C(NCc1ccc(F)cc1)c1nc2sccn2c1-c1ccncc1	.	/	?	/	?
Cc1ccc(-n2c(C3CCN(C(=O)Cc4ccc(Cl)cc4)CC3)n[nH]c2=O)cc1	.	.	45µM	.	.
CCC(C)NC(=O)c1ccc(-c2ccc(N3CCSCC3)nc2)cc1 (stereo not given)	.	?	.	.	.
COc1ccccc1C(=O)N1C[C@@H](CO)[C@H](NC(=O)c2ccccc2)C1	.	/	.	/	.
NC(=O)COc1ccc(C(=O)N[C@@H]2CN(Cc3ccccn3)CCC[C@H]2O)cc1	.	.	?	.	?
COc1ccc(Nc2ccnc(N3CCC(C(=O)N(C)C)CC3)n2)cc1	.	/	.	/	?
Cc1cc(CN2CCC3(C2)C(=O)N(Cc2ccccc2)c2ccccc23)no1 (stereo not given)	.	.	?	.	50.1µM
Cc1ccc(-c2cn3cc(C(=O)NCc4ccccn4)nc3s2)cc1	.	/	?	/	79µM
COc1cccc(C(=O)NCCNC(=O)c2ccc(-c3cncnc3)cc2)c1	/	/	.	/	?
O=C1c2c(nc(COc3cccc(N4CCOCC4)c3)n2Cc2ccccc2)NCCN1CC1CC1	.	.	?	.	?
COc1ncccc1-c1cnc2[nH]cc(CC(=O)NCc3ccco3)c2c1	.	.	?	?	?
CCn1nccc1C(=O)N1CCCC(n2cc(-c3nc(-c4ccccc4)no3)nn2)C1 (stereo not given)	.	?	.	12.6µM	?
COc1cc(F)cc(-c2ccc(COc3ccc4c(cnn4CCC(=O)O)c3)cc2)c1	.	?	?	.	?
c1ccc(-c2ccc3ncc(Nc4ccncc4)n3n2)cc1	.	.	?	.	?
COc1ccc(F)cc1-c1cccc(C(=O)NCCNC(=O)C(C)(C)C)c1	.	/	?	/	?
Cc1cccc(CC(=O)N2CCCN(S(C)(=O)=O)c3ccccc32)c1	.	.	40µM	.	.

Bioassay records from PubChem BioAssay.
